Paper PMC12670160, “A drug-repurposing screen of FDA- and EMA-approved drugs identifies two NF-κB inhibitors active against eumycetoma” (Journal of Antimicrobial Chemotherapy, 2025)
Where a name gives a salt, the structure may show the parent alone. Hit rate of the full screen: of about 5,300 compounds, about 130 (2.5%) showed an effect of 50% or more. The sample as a whole holds a higher share of strong results than the screen did.

Tested on: M. mycetomatis strain mm55
Conditions: primary screen, metabolic activity vs growth control; 96 h, 2 µM; inhibitor

| Structure (SMILES) | % viability [%] |
| --- | --- |
| NC(N)=NCCC[C@H](N)C(=O)NCC(=O)N[C@@H](CC(=O)O)C(=O)N[C@@H](CO)C(=O)O [ONC0002282, argglyaspser] | 101.1 |
| CC(C)c1ccc(C(=O)NC(=N)N)cc1S(C)(=O)=O [ONC0004136, cariporide] | 93.97 |
| Cc1ccc(OC[C@@H](O)[C@H](C)NC(C)C)c2c1CCC2 [ONC0001929, ici118551] | 52.35 |
| O=C(Nc1nc(-c2cc(Cl)cs2)c(N2CCN(C3CCCCC3)CC2)s1)c1cnc(N2CCC(C(=O)O)CC2)c(Cl)c1 [ONC0002265, avatrombopag] | 50.97 |
| COc1cc(-n2c(S)nc3ccccc3c2=O)c(Cl)cc1Cl [ONC0004315, mdivi1] | 127.2 |
| CC(C)NCC(O)c1ccc(O)c(O)c1 (stereo not drawn) [ONC0000608, isoproterenol hydrochloride] | 81.88 |
| CCN(CCCOc1ccc2c(Nc3cc(CC(=O)Nc4cccc(F)c4)n[nH]3)ncnc2c1)CCOP(=O)(O)O [ONC0002222, azd1152] | 73.5 |
| COc1cc(-c2ccc(/N=N/c3ccc4c(S(=O)(=O)O)cc(S(=O)(=O)O)c(N)c4c3O)c(OC)c2)ccc1/N=N/c1ccc2c(S(=O)(=O)O)cc(S(=O)(=O)O)c(N)c2c1O [ONC0002750, chicagoskyblue6b] | 94.85 |
| O=C(O)c1ccccc1Nc1cccc(OCc2ccc3ccccc3n2)c1 [ONC0001414, sr2640] | 39.31 |
| CC(C)n1c(/C=C/[C@@H](O)C[C@@H](O)CC(=O)O)c(-c2ccc(F)cc2)c2ccccc21 (racemic) [ONC0004817, fluvastatin sodium lescol] | 110.8 |
| COC(=O)CC1CC(c2ccc(O)cc2)=NO1 (stereo not drawn) [ONC0001839, iso1] | 78.97 |
| CCC(=O)OCC(=O)C1(OC(=O)CC)[C@H](C)C[C@H]2C3[C@H](Cl)CC4=CC(=O)C=C[C@]4(C)[C@H]3[C@@H](O)C[C@@]21C (stereo partly drawn) [ONC0002939, alclometasonedipropionate] | 82.49 |
| NC(C(=O)O)c1ccc(C(=O)O)c(O)c1 (stereo not drawn) [ONC0002596, 4carboxy3hydroxyphenylglyciners] | 58.45 |
| O=S(=O)(NCCCCCCc1ccccc1)c1cccc2c(Cl)cccc12 [ONC0002705, sc9] | 87.04 |
| C[C@]12C=CC(=O)C=C1CCC1C2[C@@H](O)C[C@@]2(C)C1CC[C@]2(O)C(=O)CO (stereo partly drawn) [ONC0005351, prednisolone] | 112.6 |
| CC1(C)[C@@H]2C[C@@H](O)[C@@](C)(O)[C@H]1C2 [ONC0002949, 266trimethylbicyclo311heptane23diol] | 64.26 |
| NC(N)=Nc1nc(CSCCC(N)=NS(N)(=O)=O)cs1 [ONC0003248, famotidine] | 89.34 |

| Structure (SMILES) | % viability [%] |
| --- | --- |
| CCNC(=O)N1CCN(CCCC(c2ccc(F)cc2)c2ccc(F)cc2)CC1 [ONC0003498, amperozidehcl] | 32.95 |
| Cc1cc(O)c2c(c1)C(=O)c1cccc(O)c1C2=O [ONC0005265, chrysophanic acid chrysophanol] | 118.5 |
| C[C@@H](NCCc1ccc(O)cc1)[C@@H](O)c1ccc(O)cc1 (racemic) [ONC0000689, ritodrine hydrochloride] | 122.8 |
| CC(C)[C@@H]1CC[C@@H](C)C[C@H]1O [ONC0003141, levomenthol] | 69.71 |
| c1cc(OCCN2CCCCC2)cc(-c2n[nH]c3ccc(-c4nc[nH]n4)cc23)c1 [ONC0000900, cc401 hydrochloride] | 73.26 |
| Cc1cc(-c2ccc(/N=N/c3ccc4c(S(=O)(=O)O)cc(S(=O)(=O)O)c(N)c4c3O)c(C)c2)ccc1/N=N/c1ccc2c(S(=O)(=O)O)cc(S(=O)(=O)O)c(N)c2c1O [ONC0003296, evans blue] | 49.05 |
| CC[C@]1(O)C[C@H]2CN(CCc3c([nH]c4ccccc34)[C@@](C(=O)OC)(c3cc4c(cc3OC)N(C)[C@H]3[C@@](O)(C(N)=O)[C@H](O)[C@]5(CC)C=CCN6CC[C@]43[C@@H]65)C2)C1 [ONC0000288, vindesine sulfate] | 94.86 |
| O=C(O)/C(Cc1ccccc1[N+](=O)[O-])=N/Nc1nc(-c2ccc(Cl)c(Cl)c2)cs1 [ONC0005147, 4egi1] | 73.1 |
| Nc1ccc(C(=O)O)c(O)c1 [ONC0003334, aminosalicylate sodium] | 35.29 |
| O=C1c2cccnc2OC[C@@H]2CCCN12 [ONC0001148, org26576] | 83.51 |
| C1=C/COCc2cc(ccc2OCCN2CCCC2)Nc2nccc(n2)-c2cccc(c2)COC/1 [ONC0004380, pacritinib sb1518] | 107.6 |
| [H]/N=C(\N/C(=N/[H])NCCCCCCNC(=N)NC(=N)Nc1ccc(Cl)cc1)Nc1ccc(Cl)cc1 [ONC0000326, chlorhexidine dihydrochloride] | 77.24 |
| CN(C)C/C=C/C(=O)Nc1cccc(C(=O)Nc2cccc(Nc3ncc(Cl)c(-c4c[nH]c5ccccc45)n3)c2)c1 [ONC0002061, thz2] | 66.57 |
| COc1cc2c(Nc3ccc(Br)cc3F)ncnc2cc1OCC1CCN(C)CC1 [ONC0004515, vandetanib zd6474] | 76.73 |
| CN(C)c1ccc(-c2nc3c(N4CCN(CC(=O)Nc5nccs5)CC4)c(Cl)cnc3[nH]2)cc1 [ONC0004963, cct129202] | 95.03 |
| C[C@@H](c1nc(-c2ccc(C#N)cc2)cs1)[C@](O)(Cn1cncn1)c1cc(F)ccc1F [Isavuconazole] | 3.591 |
